These results are taken from PubChem BioAssay (NCATS).

Results filed as inconclusive are left out. The source made the active and inactive calls. Calls follow the shape of the dose curve; as a rule, active = well fitted inhibition curve with a large enough effect; inconclusive = small, poorly fitted or top-dose-only effect; inactive = flat fitted curve, though single readings scatter.

Assay in all cases: qHTS profiling for inhibitors of Plasmodium falciparum proliferation (AID 504749); also: nearly all actives have a fitted effect of over 60% in size
Common to all, as to conditions: P. falciparum in erythrocytes, SYBR Green DNA, 72 h; series mostly up to 28.7 µM

Test [1] has as its system FAB9. An outline of the steps:
(§1)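 SYBR Green fluorescence (ex 485 nm, em 535 nm) reports parasite DNA after 72 h compound exposure of infected red cells at 0.3% parasitemia, 2.5% hematocrit; signal normalized to 0.29 uM artemisinin and vehicle wells.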

The subject of test [2] is GB4. Summed up:
as §1

For test [3], the system named is HB3. An outline of the steps: as §1
Test [4] has as its system ICS. Summed up: as §1
Test [5] concerns JCK. Summed up: as §1
In test [6] the test system is N140. Summed up:
as §1

Test [7] concerns P93_24. Summed up:
as §1

For test [8], the system named is P94_40. Summed up:
as §1

For test [9], the system named is PAD. Summed up: as §1
Test [10] has as its system PC15. Summed up:
as §1
Potency is read from the fitted curve at half-maximal effect.

For `CCCC(C)C1(CC)C(=O)NC(=O)NC1=O` (stereo not drawn), the Potency entry in test [1], in [2], in test [3], in test [4], in test [5] and in test [6] was “inactive” in each case. Further, the Potency result in test [7], in [8], in test [9] and in [10] was “inactive” throughout.
`CN1C2CCC1CC(OC(c1ccccc1)c1ccc(Cl)cc1)C2` (stereo not drawn): the Potency in [1] is 11.2 µM (active); in test [2], 6.01 µM (active); in [3], 12.6 µM (active); in [4], 3.55 µM (active); in [5], 12.6 µM (active); in [6] it was 11.2 µM (active). Also, the Potency was 8.91 µM (active) in test [7], 10 µM (active) in [8], 12.6 µM (active) in test [9] and 3.98 µM (active) in test [10].
`O=C/C=C/c1ccccc1`: the Potency entry in [1], in test [2], in test [3], in [4], in test [5] and in test [6] was “inactive” throughout. In addition, the Potency result in test [7], in [8], in test [9] and in test [10] was “inactive” each time.
On to `CCC(C)(S(=O)(=O)CC)S(=O)(=O)CC`, for which the Potency entry in test [1], in test [2], in [3], in test [4], in test [5] and in test [6] was “inactive” throughout. The Potency result in test [7], in test [8], in [9] and in [10] was “inactive” each time.
Consider `C[CH2][Hg][S]c1ccccc1C(=O)O`, for which the Potency in test [1] is 5.62 µM (active); in [2], 1.69 µM (active); in [3] it was 2.24 µM (active); in [4], 1.26 µM (active); in [5], 10 µM (active); in test [6] it was 2.24 µM (active). Besides, the Potency in test [7] was 2.82 µM (active); in [8] it was 3.16 µM (active); in [9] it was 2.82 µM (active); in test [10], 4.47 µM (active).
For `COc1ccc(OC)c(C(O)C(C)N)c1` (stereo not drawn), the Potency entry in test [1], in [2], in test [3], in [4], in test [5] and in test [6] was “inactive” throughout. The Potency result in [7], in [8], in [9] and in [10] was “inactive” throughout.
As to `ClC1C(Cl)C(Cl)C(Cl)C(Cl)C1Cl` (stereo not drawn), the Potency result in test [1], in test [2], in test [3], in test [4], in test [5] and in test [6] was “inactive” throughout. Moreover, the Potency result in test [7], in [8], in test [9] and in [10] was “inactive” each time.
`CCCCCCCCOC(=O)c1ccccc1C(=O)OCCCCCCCC`: the Potency entry in test [1], in [2], in test [3], in test [5], in test [6] and in test [8] was “inactive” in each case. The Potency entry in [9] and in test [10] was “inactive” in each case.
As to `CN1CCCC(=C(c2cccs2)c2cccs2)C1`, the Potency entry in test [1], in test [3], in test [5] and in test [10] was “inactive” throughout. Moreover, the Potency in test [2] is 8.49 µM (active).
`Cc1sc2ccccc2c1CC1=NCCN1`: the Potency entry in test [1], in test [3], in test [4], in test [5], in test [6] and in [7] was “inactive” each time. The Potency entry in test [8] and in test [9] was “inactive” throughout.
As for `CCC(=O)O[C@@](Cc1ccccc1)(c1ccccc1)[C@@H](C)CN(C)C`, the Potency result in [1], in test [3], in test [5], in test [8] and in [9] was “inactive” each time.
On to `C[C@@H](Cc1ccccc1)NCCC(c1ccccc1)c1ccccc1`, for which the Potency entry in test [1] and in test [5] was “inactive” each time. The Potency in test [4] is 3.16 µM (active).
`CCCCCCCCCC(=O)O[C@H]1CC[C@H]2[C@@H]3CCC4=CC(=O)CC[C@]4(C)[C@H]3CC[C@]12C`: the Potency entry in [1], in test [2], in test [3], in test [5], in test [6] and in test [7] was “inactive” throughout. Besides, the Potency entry in [8], in [9] and in [10] was “inactive” throughout.
As to `[Cl-].[Cl-].[Hg+2]`, the Potency in test [1] was 7.08 µM (active); in test [2] it was 4.78 µM (active); in test [4], 12.6 µM (active); in [6] it was 10 µM (active); in test [9], 7.08 µM (active). Moreover, the Potency result in test [3] is “inactive”.
For `CCCCCl`, the Potency result in test [1], in test [2], in test [3], in test [4], in test [6] and in test [7] was “inactive” each time. Also, the Potency entry in [8], in [9] and in [10] was “inactive” throughout.
For the compound `C=CCC1(C(C)CCC)C(=O)N=C(S)NC1=O` (stereo not drawn), the Potency entry in [1], in test [3], in [4], in test [5], in test [6] and in test [7] was “inactive” throughout. In addition, the Potency result in test [8], in [9] and in [10] was “inactive” each time.
On to `CCCC(=O)OC(C(Cl)(Cl)Cl)P(=O)(OC)OC` (stereo not drawn), for which the Potency entry in test [1], in [2], in [3], in [5], in test [6] and in test [9] was “inactive” throughout.
As to `CCOP(=O)(OCC)O/C(=C/Cl)c1ccc(Cl)cc1Cl`, the Potency result in test [1], in test [3], in test [5], in test [6], in [9] and in [10] was “inactive” throughout.
Take `CCOc1ccc2c3c1O[C@H]1[C@@H](O)C=C[C@H]4[C@@H](C2)N(C)CC[C@@]341`: the Potency entry in [1], in test [3], in [4], in test [5], in [6] and in test [7] was “inactive” throughout. For the same compound, the Potency entry in [8], in test [9] and in test [10] was “inactive” each time.
In the case of `C=CCN=C=S`, the Potency result in [1], in test [3], in test [4], in test [5], in test [6] and in test [7] was “inactive” in each case. Further, the Potency entry in test [8], in test [9] and in [10] was “inactive” each time.
In the case of `O=c1c2ccccc2[se]n1-c1ccccc1`, the Potency result in test [1], in test [3] and in test [5] was “inactive” each time.
As for `CNC(=O)Oc1ccccc1C(=O)Nc1ccccc1`, the Potency entry in test [1], in [3] and in test [10] was “inactive” each time. For the same compound, the Potency in test [2] is 15.1 µM (active); in [4], 12.6 µM (active).
For `CC12NC(Cc3ccccc31)c1ccccc12` (stereo not drawn), the Potency result in test [1], in test [3], in test [5], in [6], in test [9] and in [10] was “inactive” each time. The Potency in test [7] is 10 µM (active).
For `OC(c1ccccc1)(c1ccccc1)C1CN2CCC1CC2` (stereo not drawn), the Potency result in test [1], in test [3], in test [5], in test [6], in test [7] and in [8] was “inactive” throughout.
As for `CCC1(c2ccccc2)C(=O)NC(=O)N(C)C1=O` (stereo not drawn), the Potency entry in test [1], in test [5] and in test [8] was “inactive” each time. The Potency in test [3] is 11.2 µM (active); in [4], 3.98 µM (active).
For `C[C@H]1CCC[C@H](O)CCCCCc2cc(O)cc(O)c2C(=O)O1`, the Potency entry in [1], in test [3], in [5], in test [7], in test [9] and in test [10] was “inactive” each time.
For the compound `O=c1[nH]cc(N(CCCl)CCCl)c(=O)[nH]1`, the Potency result in test [1], in test [2], in test [3], in test [5], in test [6] and in test [7] was “inactive” in each case. Also, the Potency entry in test [8], in test [9] and in [10] was “inactive” throughout.
For the compound `Oc1cc(Cl)c(Cl)cc1Cl`, the Potency result in test [1], in test [3], in test [5], in test [6], in [7] and in test [8] was “inactive” each time. Moreover, the Potency result in test [9] and in test [10] was “inactive” each time.
Consider `c1ccc2cc(CC3=NCCN3)ccc2c1`, for which the Potency entry in test [1], in test [3], in test [4], in [5], in test [6] and in test [7] was “inactive” each time. For the same compound, the Potency result in test [8], in [9] and in [10] was “inactive” in each case.
With `CCCN1CCCC2Cc3[nH]ncc3CC21` (stereo not drawn), the Potency entry in test [1], in test [3], in test [4], in test [5], in test [6] and in [7] was “inactive” in each case. Further, the Potency entry in test [8], in test [9] and in test [10] was “inactive” in each case.
Consider `O=S(=O)(O)c1cc(O)ccc1O`, for which the Potency entry in test [1], in test [3], in test [4], in test [5], in [6] and in [7] was “inactive” each time. Also, the Potency entry in test [8], in [9] and in test [10] was “inactive” each time.
On to `CC1CCC(C(C)C)C(OC(=O)c2ccccc2N)C1` (stereo not drawn), for which the Potency entry in test [1], in test [5], in [6], in test [7] and in test [9] was “inactive” in each case.
